# HSF-1 act: increases HSF-1 driven luciferase reporter signal | 300,000 tested, 1.7% active | activation, % at 9 µM | NIH3T3-HGL HSF-1 luciferase reporter, MG132, 8 h; 100% = twice DMSO control signal | AID 504408;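 active = mean replicate activation of at least 50% with a set share of replicates each reaching 50%; inconclusive = only one of those two conditions met; inactive = mean below 50% and too few replicates reaching it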;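 note: 0% = median of the neutral control wells and 100% = twice that signal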
# HSP90 refold inh: blocks HSP90-mediated luciferase refolding in reticulocyte lysate | inhibition, % at 5.6 µM | 290,000 tested, 0.91% active | Rabbit reticulocyte lysate, luciferase refolding luminescence, 3 h;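 active = inhibition above the screen-wide mean plus 3 SD, computed separately per campaign, cut at about 16% in these data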;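 note: 0% = DMSO wells and 100% = 60 µM geldanamycin wells; inhibitors lower the luminescence because luciferase stays unfolded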
# HIF act: HIF pathway transcriptional activation. U2OS HRE-luciferase reporter, luminescence; normalized: DMSO 0%, desferrioxamine 100%. activation, % at 7.5 µM (by protocol). 300,000 tested, 0.32% active;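 active = mean activation of at least 10% of the iron chelator positive control signal, with at least half of replicates also reaching 10%; inconclusive = mean and replicate majority disagree about reaching 10%; inactive = mean and most replicates under 10%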
# ARNT TACC3 PPI: disruptors of human ARNT/TACC3 interaction; Q9Y6A5; AlphaScreen His-ARNT PAS-B/GST-TACC3 binding, luminescence; TACC3 fragment carries E629A point mutation; inhibition, % at 9.99 µM; 390,000 tested, 0.66% active;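 active = mean inhibition of replicates at least 50% and at least half of replicates each reaching 50%; inconclusive = half or more replicates reach 50% but mean below 50%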;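 note: 0% = complete ARNT plus TACC3 wells and 100% = ARNT alone without TACC3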
# HSF1 inhib: HSF1 inhibition; activity change, negative = inhibition, % at 7.5 µM (by protocol); 300,000 tested, 0.77% active; NIH3T3-HGL HSE-luciferase, MG132-induced, luminescence 8 h; stronger effect = lower value;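 active = more than half of replicate wells show activity change below -50%, luminescence cut by over half; inconclusive = some wells, but at most half, below -50%; inactive = no replicate well below -50%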;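 note: luciferase reports HSF-1 transcriptional activity via heat shock element; 0% = median of DMSO wells and -100% = zero luminescence signal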
# Numbers without * were called inactive; ? = inconclusive; nt = not tested or not shown. Only some compounds are listed: those with a hit (about 3.1% of all), similar ones and a draw of the others.
SMILES,HSF-1 act,HSP90 refold inh,HIF act,ARNT TACC3 PPI,HSF1 inhib
COc1ccc(-c2noc(CCC(=O)NCCc3ccccc3)n2)cc1,7.8,0.7,1.0,0.1,-1.2
O=C(/C=C/c1ccccc1[N+](=O)[O-])c1ccccc1Br,64.8*,6.0,3.1,-3.6,42.6
COc1ccc(/C=N/NC(=O)c2cccc([N+](=O)[O-])c2)cc1O,4.4,-3.2,0.3,-11.1,-1.7
COc1ccc2nc(SCc3cccc(C)c3)nc(C)c2c1,94.8*,-2.8,1.9,-7.6,48.2
Cc1noc(C)c1NC(=O)Nc1ccc2c(c1)C(=O)N([C@@H](C)CO)C[C@@H](C)[C@@H](CN(C)Cc1ccc(C(F)(F)F)cc1)OCCCC[C@H](C)O2,nt,nt,nt,-1.0,nt
O=C(Nc1cc(-c2nc3ncccc3o2)ccc1Cl)c1ccc([N+](=O)[O-])o1,109.8*,4.0,0.1,-43.1,77.7
CC(C)(C)c1nn(-c2ccccc2)c2[nH]c(=O)c(CNc3ccc4c(c3)OCCO4)cc12,-66.8,8.3,-0.4,-4.9,-64.9*
NNC(=O)c1ccc(COc2ccc3ccccc3c2)o1,48.5,3.1,0.6,-3.4,17.0
O=C(COc1ccccc1)Nc1nnc(S(=O)(=O)N2CCCCC2)s1,8.9,1.3,0.0,-0.2,0.2
CC(C)NC(=O)N[C@@H]1C=C[C@@H](CC(=O)N2CCCCC2)O[C@H]1CO,nt,nt,nt,-6.8,nt
CCCC(=O)Nc1ccc2c(c1)C(=O)N(C)[C@@H]1CC[C@@H](CC(=O)Nc3cn(C)nc3C)O[C@@H]1CO2,nt,nt,nt,7.6,nt
CO[C@H](CN(C)S(=O)(=O)c1ccc(Cl)cc1)[C@@H](C)CN(Cc1ccccc1Cl)[C@@H](C)CO,nt,nt,nt,-5.0,nt
C[C@@H]1CN([C@H](C)CO)C(=O)c2cccc(N(C)C)c2O[C@H]1CN(C)Cc1ccc(Oc2ccccc2)cc1,nt,nt,nt,5.6,nt
O=C(Cn1c(/C=C/c2ccccc2)nc2ccccc21)Nc1ccc(F)cc1,56.8*,4.3,3.0,-2.4,38.6
C=CCN1c2ccccc2[C@]23C[C@@H](C(=O)OC)N(C(=O)OCC)C2=NC(C(=O)OC)=C(C(=O)OC)[C@H]13,0.8,nt,0.0,2.7,0.9
C[C@H](CO)N1C[C@H](C)[C@@H](CN(C)Cc2ccc(-c3ccccc3)cc2)Oc2ccc(NC(=O)Nc3ccc4c(c3)OCO4)cc2CC1=O,nt,nt,nt,-3.0,nt
CCN(CC)S(=O)(=O)c1cc([N+](=O)[O-])ccc1NNC(=O)Nc1ccccc1OC,71.0*,-1.4,-0.2,5.0,20.2
O=C(c1ccc(F)cc1)N1CCCC(N2CCN(Cc3ccc4c(c3)OCO4)CC2)C1 (configuration not stated),-63.2,-1.1,-1.3,0.5,-54.1*
COc1cccc(C(=O)c2c(C)c(CCC#N)n3ccccc23)c1OC,180.3*,-0.9,0.3,12.4,120.0
O=C(CC(Nc1ccc(F)cc1)C(=O)OCC(=O)c1cccs1)c1ccccc1 (configuration not stated),88.6*,1.6,4.7,-0.3,54.9
COc1ccc(OC)c(NC(=O)CSc2nnc3ccc(-c4ccncc4)nn23)c1,-27.1,-1.6,-0.6,-0.1,-9.4
COc1ccc(S(=O)(=O)Nc2ccc3c(c2)C(=O)N([C@@H](C)CO)C[C@@H](C)[C@H](CN(C)Cc2ccncc2)O3)cc1,nt,nt,nt,-3.1,nt
CCC(=O)Nc1ccc2c(c1)OC[C@@H](C)N(Cc1ccccc1OC)C[C@@H](C)[C@H](OC)CN(C)C2=O,nt,nt,nt,-14.7,nt
Cc1ccc(-c2ccc3c(c2)O[C@@H](CN(C)S(C)(=O)=O)[C@@H](C)CN([C@H](C)CO)S3(=O)=O)cc1,nt,nt,nt,-3.0,nt
CCCCn1c(NC(=O)c2ccccc2)c(C#N)c2nc3ccccc3nc21,nt,48.6*,nt,14.9,nt
SMILES,HSF-1 act,HSP90 refold inh,HIF act,ARNT TACC3 PPI,HSF1 inhib
COC(=O)N/N=C/c1cc(N=Nc2ccccc2)ccc1O,4.0,-2.6,-0.6,-4.4,2.7
COc1ccccc1OCCSc1nc(N)cc(N)n1,20.7,4.1,0.6,4.6,9.7
Cc1ccc(S(=O)(=O)c2nc(-c3ccccc3Cl)oc2N(C)C)cc1,1.9,-1.4,55.6*,-2.2,-6.2
O=C1c2cccc3cccc(c23)C(=O)N1OS(=O)(=O)c1ccc(Br)cc1,21.8,-0.5,-0.7,nt,9.8
CCN(CC)c1ncnc2scc(C3COc4ccccc4O3)c12 (configuration not stated),?,-1.1,-41.6,-2.6,1.0
C/C=C/c1ccc(OC(C)=O)c(OC)c1,14.9,-0.7,0.8,20.2*,3.0
CCC(=O)NC(=S)Nc1ccc(NC(=O)COc2ccc(Cl)c(C)c2)cc1,79.2*,-4.9,-0.1,-5.4,45.2
N#CCC(CNc1ncc(C(F)(F)F)cc1Cl)OC(=O)c1ccc(Cl)cc1Cl (configuration not stated),79.0*,2.8,0.6,-1.9,44.2
CC=Cc1ccc2n(c1=O)C[C@H]1[C@H](CO)[C@@H](C(=O)NCc3ccccc3F)N(CCC)[C@@H]21 (mixture of isomers),nt,nt,nt,1.5,nt
CO[C@@H]1CN(C)C(=O)c2cc(NS(=O)(=O)c3cn(C)cn3)ccc2OC[C@@H](C)N(Cc2cccc(Cl)c2)C[C@H]1C,nt,nt,nt,6.7,nt
CNC(=O)C[C@H]1CC[C@@H]2[C@@H](COc3ccc(NC(=O)Nc4cccc(Cl)c4)cc3C(=O)N2C)O1,nt,nt,nt,3.2,nt
O=C(Nc1nnc(-c2ccncc2)o1)c1ccc2ccccc2c1,-0.4,1.2,-0.1,20.0,0.7
O=C(COc1ccc(F)cc1Br)N1CCc2ccccc21,80.0*,0.4,4.0,-7.8,23.3
C/C(N)=C(/C#N)C(=O)CSc1nnc(Nc2ccccc2)s1,55.3*,3.4,1.4,-3.4,29.7
COc1ccc(N=Nc2cc(C)ccc2O)cc1,58.7*,3.5,0.0,2.3,74.2
C[C@@H]1CN([C@H](C)CO)S(=O)(=O)c2ccc(C#Cc3ccc(F)cc3)cc2O[C@@H]1CN(C)S(=O)(=O)c1ccc(F)cc1,nt,nt,nt,0.1,nt
CCCCN(c1ccccc1)c1ncnc(N)c1[N+](=O)[O-],-55.5,-0.9,1.8,-4.6,-52.1*
CCn1nc(C(=O)NNC(=O)COc2ccccc2C)c2ccccc2c1=O,56.6*,1.5,0.5,2.0,22.1
CC(=O)Oc1ccc([N+](=O)[O-])cc1N1C(=O)c2ccccc2C1=O,0.4,-4.1,-0.2,9.9,-6.1
CC(C)(C)c1nn(-c2ccccc2)c2[nH]c(=O)c(CNCc3ccco3)cc12,9.2,-4.3,1.0,-2.6,-6.1
CC(=O)Nc1cc2nn(-c3ccccc3)nc2cc1Cl,45.8,-0.1,3.3,nt,32.3
CCN1C(=O)/C(=C2\SC(=S)N(NC(=O)c3ccccc3O)C2=O)c2ccccc21,2.1,1.1,-0.4,64.6*,-1.7
CN(C(=O)c1ccc(OC2CCN(Cc3ccccn3)CC2)cc1)C1CCCCC1,-64.0,4.7,2.7,-0.6,-52.0*
COc1ccc(/C=N/Nc2nccnc2Cl)c(OC)c1,4.7,2.5,2.6,6.0,2.0
Oc1c(Cl)cc(Cl)c2cccnc12,12.1,4.1,-0.2,nt,-10.2
CCC(=O)N(C)C[C@@H]1Oc2ncc(C#CC(C)(C)O)cc2C(=O)N([C@H](C)CO)C[C@H]1C,nt,nt,nt,-5.8,nt
Cc1c(CCO)c(=O)n(-c2ccccc2)n1S(=O)(=O)c1c(Cl)cc(Cl)cc1Cl,8.3,1.2,-1.2,56.6*,17.2
Cc1ccc(/C=C/C(=O)Nc2nccs2)o1,62.3*,3.7,0.5,-1.3,33.1
